# Assay outcomes deposited in PubChem BioAssay by Broad Institute.
# Pf Dd2 growth – blocks growth of Plasmodium falciparum Dd2 parasites | P. falciparum Dd2 growth, SYBR Green, 72 h; stronger effect = lower value | activity change, % at 10 µM | hit rate 2.3% among 94,000 | AID 1159554; in the data active = activity change below about -80%; inconclusive = no clear call, values can overlap the other calls
# T cruzi growth-1 – inhibitors of T. cruzi proliferation; T. cruzi beta-gal in NIH3T3, GalScreen luminescence, 90 h; inhibition, % at 8.34 µM; hit rate 5.9% among 77,000; AID 624255;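 active = mean inhibition above about 93%, with at least 55% of replicates each passing it, limit read from the data, passing the limit was not always enough; inconclusive = only one of those two conditions holds; inactive = neither condition holds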
# C diff growth – blocks growth of Clostridium difficile. Clostridium difficile clinical isolate growth, OD600, 24 h; stronger effect = lower value. growth activity, negative = inhibition, % at 16 µg/mL (by protocol). hit rate 0.25% among 86,000;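 active = mean growth activity at or below -80% and every replicate also at or below -80%; inconclusive = mean at or below -80% but some replicate above -80%; inactive = mean growth activity above -80%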;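 also: 0% = DMSO wells and -100% = levofloxacin 16 µg/mL wells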
# T cruzi growth-2 – inhibitors of T. cruzi proliferation; shares compounds with T cruzi growth-1; T. cruzi beta-gal in NIH3T3, GalScreen luminescence, 90 h; hit rate 72% among 5,600; inhibition, % at 8.35 µM;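 active = mean replicate inhibition above about 95% and at least 55% of replicates individually reaching it, limit read from the data; inconclusive = only one of the two criteria is met; inactive = neither criterion is met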
# T cruzi growth-3 – Trypanosoma cruzi proliferation inhibition; inhibition, % at 2.09 µM; shares compounds with T cruzi growth-1; hit rate 21% among 5,600; T. cruzi beta-gal in NIH3T3, GalScreen luminescence, 90 h;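 active = mean inhibition above about 95%, with at least 55% of replicates also reaching it, limit read from the data; inconclusive = meets just one of the two conditions; inactive = meets neither condition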;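 also: plate controls were neutral control median for no effect and positive control median for full effect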
# 3T3 cytotox – kills mouse NIH/3T3 fibroblasts; shares compounds with T cruzi growth-1; NIH/3T3 viability, CellTiter-Glo ATP luminescence, 90 h; cytotoxicity (signal decrease), % at 8.35 µM; hit rate 14% among 5,600; AID 651742;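 active = mean signal decrease across replicates above about 35% based on untreated-well scatter, with enough replicates individually passing, limit read from the data; inconclusive = no rule stated though some were filed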;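 also: 0% = median of neutral control wells and 100% = median of positive control wells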
# 3T3 cytotox 2 – cytotoxicity in mouse NIH/3T3 fibroblasts; AID 651744; shares compounds with T cruzi growth-1; hit rate 56% among 5,600; inhibition, % at 24.9 µM; NIH/3T3 viability, CellTiter-Glo ATP luminescence, 90 h;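 active = mean loss of cell viability signal at or above a set limit, and enough replicates individually reaching it; inconclusive = meets only the mean limit or only the replicate share; inactive = meets neither condition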;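 also: 0% = median of neutral control wells and 100% = median of positive control wells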
# Starred values were filed as active, the others as inactive; ? = inconclusive; · = not tested or not shown. In the library only some 6.7% were active in any assay of this set; here they are far more common.
SMILES,Pf Dd2 growth,T cruzi growth-1,C diff growth,T cruzi growth-2,T cruzi growth-3,3T3 cytotox,3T3 cytotox 2
O=C(CN1CCOCC1)NCC[C@H]1CC[C@@H](NS(=O)(=O)c2ccc(F)cc2)[C@@H](CO)O1,-8.8,25.3,·,·,·,·,·
CC(C)NC(=O)N(C)C[C@H]1Oc2ncc(C#CCc3ccccc3)cc2C(=O)N([C@@H](C)CO)C[C@H]1C,-35.5,26.4,2.2,·,·,·,·
C[C@@H]1CN([C@H](C)CO)C(=O)c2cccc(NC(=O)Nc3ccc(C(F)(F)F)cc3)c2O[C@@H]1CN(C)CC1CC1,-39.8,37.5,12.9,·,·,·,·
COc1ccccc1CN1[C@@H]2Cn3c(ccc(C4=CCCC4)c3=O)[C@H]1[C@@H](C(=O)N(C)C)[C@@H]2CO,·,56.4,1.8,·,·,·,·
C[C@@H]1CCCCO[C@H](CN(C)C(=O)Nc2ccc(C(F)(F)F)cc2)[C@@H](C)CN([C@H](C)CO)C(=O)c2cc(NS(=O)(=O)c3cccs3)ccc2O1,-34.9,94.7,-8.5,·,·,·,·
CO[C@@H]1CN(C)C(=O)c2cc(NC(=O)C3CC3)ccc2OC[C@H](C)N(Cc2cc(F)ccc2F)C[C@@H]1C,-71.2,61.1,·,·,·,·,·
COc1ccc(S(=O)(=O)N(C)C[C@@H]2Oc3cc(C#CC4CCCC4)ccc3S(=O)(=O)N([C@H](C)CO)C[C@@H]2C)cc1,-47.2,73.5,11.7,·,·,·,·
C[C@@H]1CCCCO[C@H](CN(C)Cc2ccc3c(c2)OCO3)[C@H](C)CN([C@H](C)CO)C(=O)c2cc(NC(=O)NC3CCCCC3)ccc2O1,·,107.1*,-2.5,108.5*,90.8,3.3,104.4*
Cc1cccc(S(=O)(=O)N[C@H]2CC[C@H](CCn3cc(-c4ccccn4)nn3)O[C@H]2CO)c1,-2.0,3.9,-1.0,·,·,·,·
C[C@@H]1CN([C@H](C)CO)C(=O)c2cc(C#CC3CC3)cnc2O[C@@H]1CN(C)C(=O)Nc1ccccc1,-12.3,107.2*,·,52.7,45.9,-5.4,19.6
COc1ccc(CN(C)C[C@H]2Oc3c(NC(=O)Nc4ccc(OC)cc4)cccc3C(=O)N([C@H](C)CO)C[C@@H]2C)cc1,-8.2,19.9,-8.4,·,·,·,·
C[C@@H]1CCCCO[C@@H](CN(C)Cc2ccc(Cl)c(Cl)c2)[C@H](C)CN([C@@H](C)CO)C(=O)c2cc(NC(=O)Cc3ccccc3)ccc2O1,-66.2,63.4,5.1,·,·,·,·
O=C(c1ccccn1)N1CC[C@@H]2[C@@H](CO)Nc3ccc(-c4ccccc4)cc3[C@@H]21,-32.3,104.9*,-16.9,101.2*,86.1,-18.1,-14.1
COc1ccc(CN(C)C[C@@H]2OCCCC[C@@H](C)Oc3ccc(NC(=O)c4ccccc4)cc3C(=O)N([C@H](C)CO)C[C@H]2C)cc1,-55.6,106.8*,-3.6,91.2,80.2,3.9,80.5*
C[C@@H]1CN([C@H](C)CO)C(=O)c2cc(NC(=O)CCC(F)(F)F)ccc2O[C@H]1CN(C)CC1CCCCC1,10.8,100.8*,2.2,-27.0,-36.4,-20.8,-4.7
C[C@@H]1CN([C@H](C)CO)C(=O)c2cccc(NC(=O)c3cnccn3)c2O[C@@H]1CN(C)Cc1ccc(Cl)c(Cl)c1,-18.7,68.5,15.5,·,·,·,·
C[C@H](CO)N1C[C@H](C)[C@@H](CN(C)Cc2cncnc2)Oc2cc(/C=C/c3ccccc3)ccc2S1(=O)=O,-51.9,121.3*,-10.8,98.2*,101.9*,40.6*,80.9*
COc1ccc(C#Cc2ccc3c(c2)O[C@@H](CN(C)C(=O)NC2CCCCC2)[C@H](C)CN([C@H](C)CO)S3(=O)=O)cc1,-75.1,?,-6.7,103.1*,99.1*,-12.7,12.7
COc1ccc2c3c(n(C)c2c1)[C@@H](CO)N(CC1CCOCC1)CC31CN(C(=O)c2cccc(F)c2)C1,26.4,·,·,·,·,·,·
CNC(=O)C[C@@H]1CC[C@@H]2[C@@H](COc3ccc(NC(=O)Nc4ccc(C)cc4)cc3C(=O)N2C)O1,-3.1,-5.3,19.1,·,·,·,·
CN(C)CC(=O)Nc1ccc2c(c1)[C@@H]1C[C@@H](CC(=O)NCc3ccccc3F)O[C@@H](CO)[C@@H]1O2,-14.7,22.5,-0.3,·,·,·,·
COc1cccc(S(=O)(=O)N(C)C[C@H]2Oc3cc(C#CCC(C)C)ccc3S(=O)(=O)N([C@@H](C)CO)C[C@H]2C)c1,-77.0,?,7.3,96.4*,112.2*,17.9,65.8*
Cc1ccccc1-c1ccc([C@H]2[C@@H](CO)N3CCCCN(S(=O)(=O)c4cn(C)cn4)C[C@@H]23)cc1,20.9,114.9*,-1.5,3.1,-25.1,1.0,31.8*
COCC(=O)Nc1ccc2c(c1)[C@H]1C[C@H](CC(=O)NCc3ccccc3)O[C@H](CO)[C@H]1O2,4.2,14.4,·,·,·,·,·
Cc1cccc(S(=O)(=O)N2CCCCN3[C@H](C2)[C@@H](c2ccc(C#CC(C)C)cc2)[C@@H]3CO)c1,-33.9,?,-7.2,101.4*,112.4*,46.6*,98.4*
SMILES,Pf Dd2 growth,T cruzi growth-1,C diff growth,T cruzi growth-2,T cruzi growth-3,3T3 cytotox,3T3 cytotox 2
C[C@H]1CN([C@@H](C)CO)C(=O)c2c(c3ccccc3n2C)-c2ccccc2CO[C@@H]1CN(C)S(=O)(=O)c1ccccc1C#N,-77.3,89.0,3.0,·,·,·,·
COc1ccc(S(=O)(=O)Nc2ccc3c(c2)C(=O)N([C@@H](C)CO)C[C@H](C)[C@H](CN(C)Cc2ccc(Cl)c(Cl)c2)O3)cc1,1.6,114.1,14.0,·,·,·,·
C[C@@H]1CN([C@@H](C)CO)S(=O)(=O)c2ccc(C3=CCCCC3)cc2O[C@H]1CN(C)C(=O)C1CC1,-36.0,57.3,-7.7,·,·,·,·
CC(C)C#Cc1ccc2c(c1)O[C@@H](CN(C)Cc1cncnc1)[C@H](C)CN([C@H](C)CO)S2(=O)=O,-31.4,19.1,-4.6,·,·,·,·
COc1ccc(S(=O)(=O)N2CCCCN3[C@H](CO)[C@H](c4ccc(C5=CCCC5)cc4)[C@H]3C2)cc1,-35.3,93.8,30.0,·,·,·,·
N#C[C@@H]1[C@@H](c2ccc(-c3ccccc3F)cc2)[C@H](CO)N1C(=O)Cc1ccccc1,8.6,62.9,8.2,·,·,·,·
COc1ccc(NC(=O)Nc2ccc3c(c2)C(=O)N([C@@H](C)CO)C[C@@H](C)[C@H](CN(C)S(=O)(=O)c2c(C)noc2C)OCCCC[C@H](C)O3)cc1,-48.9,-78.4,4.6,·,·,·,·
COc1ccc(NC(=O)Nc2ccc3c(c2)CC(=O)N([C@@H](C)CO)C[C@@H](C)[C@H](CN(C)CC2CCCCC2)O3)cc1,-90.4*,119.7*,-16.7,98.7*,38.8,11.6,104.2*
N#C[C@H]1[C@@H](c2ccccc2)[C@@H](CO)N1C(=O)Cc1ccccc1,0.9,101.8*,8.7,0.9,6.0,-12.2,-11.8
COc1cccc(C#Cc2ccc3c(c2)O[C@@H](CN(C)C)[C@H](C)CN([C@H](C)CO)S3(=O)=O)c1,-55.5,68.6,2.9,·,·,·,·
